Values without a mark were called inactive. A call without a number means that no potency is given here. The source made the active and inactive calls. Calls come from the whole dose curve; as a rule, active = well fitted activation curve with a large enough effect in the repeat runs; inconclusive = weak or mixed curves; inactive = flat fitted curve, though single readings scatter.

A short description of the assay: A CellTox Green Cytotoxicity Assay to monitor cytotoxicity in HepG2 cells - 0 hour (AID 1224882). Note: nearly all actives have a fitted effect of over 35% in size. The settings on record: CellTox Green fluorescence; series mostly up to 76.8 µM. The text has this:
National Center for Advancing Translational Sciences [NCATS]
NIH Chemical Genomics Center [NCGC]
U.S. Environmental Protection Agency [EPA]
National Institutes of Environmental Health Sciences [NIEHS]
National Toxicology Program [NTP]
Cell-based models are critical for drug discovery. Determining the natural cytotoxic effects resulting from test compounds is an essential research activity. A CellTox Green Cytotoxicity Assay to monitor cytotoxicity in real time of continues cell culture during 40 hours of the compound treatment was used to screen Tox21 10K library compounds in HepG2 cells. CellTox Green Cytotoxicity Assay is a nonlytic, homogeneous, biofluorescent method to measure cytotoxicity in cell culture after experimental manipulation. The assay system uses a proprietary asymmetric cyanine dye that is excluded from viable cells but preferentially stains the dead cell's DNA. […] Viable cells produce no appreciable increases in fluorescence. Therefore, the fluorescence signal produced by the binding interaction with dead cell DNA is proportional to cytotoxicity.
The mixture of HepG2 cell suspension and reagents were dispensed at 600cells/6 ul/well in 1536-well tissue culture treated black solid bottom plates using a Multidrop dispenser. After the assay plates were incubated at a 37 C/5% CO2 incubator for 5 hours, 23 nL of compounds dissolved in DMSO, positive and negative controls was transferred to the assay plate by a pintool work station. The plates were incubated at 37 C for 40 hours. The fluorescence intensity were measured at 0h, 8h, 16h, 24h, 32h and 40h time points using ViewLux plate reader during compound treatment.
In the case of `CC(=O)O[C@H](CC(=O)[O-])C[N+](C)(C)C`, the Potency entry was “inactive”.

In the case of `NS(=O)(=O)c1cc2c(cc1C(F)(F)F)NC(Cc1ccccc1)NS2(=O)=O` (stereo not given), the Potency entry was “inactive”. The same measure, in the same setting: for `CCC(C)OC(=O)N1CCCCC1CCO` (stereo not given) the value was “inactive”; for `CC12CCC(CC1=O)C2(C)C` (stereo not given), “inactive”. The same measure, in the same setting: under `CCCCCCCCCCCCCCC` stands “inactive”; under `Cc1ccc(N)cc1[N+](=O)[O-]`, “inactive”. As for `COc1cc(O)cc(O)c1`, the Potency result was “inactive”. As for `CCCC(C)CO` (stereo not given), the Potency entry is “inactive”.

With `NC(=O)c1c(Cl)cccc1Cl`, the Potency result was “inactive”. On the same count and under the same terms, for `Nc1[nH]c(=O)ncc1F` the value was “inactive”; for `CC1=CC(C)C(C=O)C(C)C1` (stereo not given), “inactive”; for `CCCCc1ccc(N)cc1`, “inactive”.

For the molecule `CSc1ccc(C=O)cc1`, the Potency result is “inactive”.

As for `COC(=O)CCCC(=O)O`, the Potency result was “inactive”. `C#CC(O)CCCCC` (stereo not given): the Potency result was “inactive”. In the case of `CCN1CCCC1CNC(=O)c1cc(S(N)(=O)=O)ccc1OC` (stereo not given), the Potency result is “inactive”.

`O=Cc1ccccc1[N+](=O)[O-]`: the Potency entry was “inactive”. Consider `CCCCOCC(C)OCC(C)O` (stereo not given), for which the Potency result was “inactive”. Regarding `C#CC(O)C(CC)CCCC` (stereo not given), the Potency result is “inactive”. Regarding `CC(C)[N+](C)(C)CC(O)COc1cccc2ccccc12` (stereo not given), the Potency entry is “inactive”. Still for that read-out and setting: for `CCCCCCCCCCCl` the value was “inactive”; for `COc1cc(C(=O)N2CCOCC2)cc(OC)c1OC`, “inactive”; for `CCCCCCOC(=O)CC(CC(=O)OCCCCCC)(OC(=O)CCC)C(=O)OCCCCCC`, “inactive”. On the same count and under the same terms, under `CC(=O)NC(Cc1ccccc1)C(=O)O` (stereo not given) stands “inactive”. As for `CCn1cc(C(=O)O)c(=O)c2cc(F)c(N3CCN(C)CC3)cc21`, the cytotoxicity was -1.13% [at 15.8 µM]. Consider `CC1=CCC2C(C1)C2(C)C` (stereo not given), for which the Potency result is “inactive”. The same measure, in the same setting: for `C1C2OC2C2C1C1CC2C2OC12` (stereo not given) the value was “inactive”; for `CC(C)COC(=O)c1ccccc1O`, “inactive”; for `CCCCCCCCCCCCI`, “inactive”. Still for that read-out and setting: for `CCCCCCCCCCCCCCCCCC(=O)OCCCCCCCCCCCCCC(C)C` the value was “inactive”. Same read-out and setting: under `NC(CS)C(=O)O` (stereo not given) stands “inactive”. With `CCN(CC)S(=O)(=O)c1ccc(C(=O)O)cc1`, the Potency result is “inactive”.

With `CCO[Si](CCCN=C=O)(OCC)OCC`, the Potency result is “inactive”. Regarding `O=C(O)c1cccc(C(=O)O)n1`, the Potency entry was “inactive”. As to `C=CCOc1nc(OCC=C)nc(OCC=C)n1`, the Potency result is “inactive”.

On to `CN(C)CCOC(c1ccc(Cl)cc1)c1ccccn1` (stereo not given), for which the Potency entry was “inactive”. For the molecule `Nc1ncnc2c1ncn2Cc1c(F)cccc1Cl`, the Potency entry was “inactive”. `CC(C)(O)C(=O)c1ccc(OCCO)cc1`: the Potency result was “inactive”. For the molecule `CCCCNc1ccccc1`, the Potency entry was “inactive”.

As to `CCC(=O)c1cccc(Cl)c1`, the Potency result was “inactive”.
